Test results from PubChem BioAssay (NCATS).
Records with an inconclusive call do not appear. Calls of active or inactive are those of the source. The call rests on the fitted dose curve; in most records, active means well fitted curve in the direction sought with a large enough effect; inconclusive means small, poorly fitted or top-dose-only effect, or another doubt; inactive means no such curve, though single readings can be large; an effect the other way counts as inactive or inconclusive.

test system: not listed separately; experiment: Cellular Toxicity (caspase-3) MRC-5 (AID 659); settings: MRC-5 cells, luminescence, normalized: DMSO 0%, 10 µM staurosporine 100%; series mostly up to 91.7 µM; caspase-3 activation: at the top concentration
In short: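 Concentration-dependent caspase 3/7 activation is measured in human normal lung fibroblasts (MRC-5) following 16-hour treatment. AC50 values come from standard Hill-equation modeling of luminescence normalized to DMSO and 10 uM staurosporine.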

Row | SMILES | caspase-3 activation
1 | CC1=CC(=O)CC(C)(C)C1(O)/C=C/C(C)=C\C(=O)O (centres undefined) | -3.28% (inactive)
2 | COS(C)(=O)=O | 4.38% (inactive)

test system: not listed separately; experiment: Cellular Toxicity (caspase-3) Mesangial (AID 660); settings: mesangial cells, normalized: DMSO 0%, 100 µM tamoxifen 100%; series mostly up to 91.7 µM; caspase-3 activation: at the top concentration;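 further: combined caspase 3 and 7 activity read by Caspase-Glo luminescence; cells exposed to compound for 16 h before the caspase read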
In short: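 Mesangial cells, 1000/well, 5 h settle at 37 °C; compound 16 h, 37 °C; Caspase-Glo 3/7 reagent 20 min RT; luminescence. Norm.: DMSO = 0%, tamoxifen 100 uM = 100%. AC50, Hill fit.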

Row | SMILES | caspase-3 activation
3 | Cc1occc(=O)c1O | 0.209% (inactive)
4 | CC1=CC(=O)CC(C)(C)C1(O)/C=C/C(C)=C\C(=O)O (centres undefined) | -0.442% (inactive)
5 | COS(C)(=O)=O | 0.458% (inactive)

test system: not listed separately; experiment: Cellular Toxicity (caspase-3) SK-N-SH (AID 661); settings: SK-N-SH caspase-3 activation, qHTS, DMSO as zero, staurosporine as full; series mostly up to 91.7 µM; caspase-3 activation: at the top concentration
In short: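 Human neuroblastoma SK-N-SH, 1500 cells/well, 5 hr pre-incubation, then compound 16 hr, 37 °C. Caspase-Glo 3/7 reagent, 1 hr RT, luminescence. Norm. to DMSO/10 uM staurosporine; Hill-fit AC50.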

Row | SMILES | caspase-3 activation
6 | Cc1occc(=O)c1O | -0.186% (inactive)
7 | CC1=CC(=O)CC(C)(C)C1(O)/C=C/C(C)=C\C(=O)O (centres undefined) | 3.38% (inactive)
8 | COS(C)(=O)=O | 1.35% (inactive)

test system: not listed separately; experiment: Cellular Toxicity (caspase-3) H-4-II-E (AID 663); settings: H-4-II-E rat hepatoma, scaled: DMSO 0%, 100 µM tamoxifen 100%; series mostly up to 92.2 µM; caspase-3 activation: at the top concentration;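 further: cells exposed to compound for 16 hr before readout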
In short: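 Apoptosis induction is scored as increased luminescence from caspase 3/7 substrate cleavage in rat hepatoma H-4-II-E cells exposed to compound for 16 hr. Activity is scaled between DMSO and 100 uM tamoxifen.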

Row | SMILES | caspase-3 activation
9 | Cc1occc(=O)c1O | 0.397% (inactive)
10 | CC1=CC(=O)CC(C)(C)C1(O)/C=C/C(C)=C\C(=O)O (centres undefined) | 0.335% (inactive)
11 | COS(C)(=O)=O | 0.721% (inactive)

test system: not listed separately; experiment: Cellular Toxicity (caspase-3) Hek293 (AID 664); settings: HEK293 caspase-3 activation, DMSO = 0%, 100 µM tamoxifen = 100%; series mostly up to 92.2 µM; caspase-3 activation: at the top concentration;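 further: cells exposed to compound for 16 h at 37 °C before readout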
In short: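 Cells plated, 5 hr at 37 °C; compounds added; 16 hr at 37 °C; Caspase-Glo 3/7 reagent, 20 min RT; luminescence read. Activation expressed relative to DMSO and 100 uM tamoxifen, AC50 by Hill model.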

Row | SMILES | caspase-3 activation
12 | Cc1occc(=O)c1O | 0.937% (inactive)
13 | CC1=CC(=O)CC(C)(C)C1(O)/C=C/C(C)=C\C(=O)O (centres undefined) | -0.381% (inactive)
14 | COS(C)(=O)=O | 1.32% (inactive)

test system: not listed separately; experiment: Cellular Toxicity (caspase-3) N2a (AID 665); settings: N2a cells, luminescence, normalized: DMSO 0%, 10 µM staurosporine 100%; series mostly up to 92.2 µM; caspase-3 activation: at the top concentration;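 further: compound exposure lasted 16 h at 37 °C before readout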
In short: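 N2a cells, 1500/well, 5 h settle at 37 °C; cpd 16 h, 37 °C; Caspase-Glo 3/7, 1 h RT; luminescence. Norm: DMSO = 0, 10 uM staurosporine = 100%. AC50, Hill fit.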

Row | SMILES | caspase-3 activation
15 | Cc1occc(=O)c1O | -1.05% (inactive)
16 | CC1=CC(=O)CC(C)(C)C1(O)/C=C/C(C)=C\C(=O)O (centres undefined) | 0.8% (inactive)
17 | COS(C)(=O)=O | -0.401% (inactive)

test system: not listed separately; experiment: Cellular Toxicity (caspase-3) NIH 3T3 (AID 666); settings: NIH 3T3 caspase-3 activation, apoptosis/toxicity, 0% DMSO, 100% is 100 µM tamoxifen; series mostly up to 92.2 µM; caspase-3 activation: at the top concentration;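 further: caspase signal read after 16 h compound exposure; 0% = DMSO basal and 100% = 100 µM tamoxifen stimulation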
In short: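 Luminescence from aminoluciferin released by caspase-3/7 cleavage of a peptide substrate served as read-out. Mouse fibroblast NIH 3T3 cells were exposed to compounds over a concentration range for 16 hours, and AC50 values came from standard Hill modelling.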

Row | SMILES | caspase-3 activation
18 | Cc1occc(=O)c1O | 2.42% (inactive)
19 | CC1=CC(=O)CC(C)(C)C1(O)/C=C/C(C)=C\C(=O)O (centres undefined) | 0.436% (inactive)
20 | COS(C)(=O)=O | -2.93% (inactive)

test system: not listed separately; experiment: Cellular Toxicity (caspase-3) Renal Proximal Tubule (AID 667); settings: renal proximal tubule cells, primary cells freshly taken from rat, solvent-only wells 0%, staurosporine 100%; series mostly up to 91.7 µM; caspase-3 activation: at the top concentration;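 further: cells exposed to compound for 16 hours at 37 °C before detection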
In short: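 Freshly isolated primary rat kidney proximal tubule cells, 1000/well, treated 16 hr at 37 °C, then Caspase-Glo 3/7 luminescence after 1 hr. Normalized to DMSO and 10 uM staurosporine; AC50 from Hill fit.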

Row | SMILES | caspase-3 activation
21 | Cc1occc(=O)c1O | -1.34% (inactive)
22 | CC1=CC(=O)CC(C)(C)C1(O)/C=C/C(C)=C\C(=O)O (centres undefined) | 0.42% (inactive)
23 | COS(C)(=O)=O | -3.73% (inactive)

molecular target: Cytochrome P450 2C9 (Homo sapiens) (UniProt P11712); experiment: qHTS Assay for Inhibitors and Substrates of Cytochrome P450 2C9 (AID 883); settings: recombinant CYP2C9, luciferin-H luminescence, 60 min; series mostly up to 57.1 µM; activity change, negative = inhibition: at the top concentration; further: nearly all actives have a fitted effect of over 60% in size; further: potency means the concentration at half of the fitted maximal effect; on activity change, negative = inhibition: on the % scale 0 is the no-effect control and ±100 the full control effect
In short: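 Turnover of Luciferin-H (100uM, KM) by 10nM human CYP2C9 was measured over 60 min at 37C with NADPH regeneration; inhibitors and some substrates reduce luminescence. Data normalized to sulphaphenazole 57uM.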

Chain of Cytochrome P450 2C9 (Homo sapiens) (P11712 whole entry, looked up): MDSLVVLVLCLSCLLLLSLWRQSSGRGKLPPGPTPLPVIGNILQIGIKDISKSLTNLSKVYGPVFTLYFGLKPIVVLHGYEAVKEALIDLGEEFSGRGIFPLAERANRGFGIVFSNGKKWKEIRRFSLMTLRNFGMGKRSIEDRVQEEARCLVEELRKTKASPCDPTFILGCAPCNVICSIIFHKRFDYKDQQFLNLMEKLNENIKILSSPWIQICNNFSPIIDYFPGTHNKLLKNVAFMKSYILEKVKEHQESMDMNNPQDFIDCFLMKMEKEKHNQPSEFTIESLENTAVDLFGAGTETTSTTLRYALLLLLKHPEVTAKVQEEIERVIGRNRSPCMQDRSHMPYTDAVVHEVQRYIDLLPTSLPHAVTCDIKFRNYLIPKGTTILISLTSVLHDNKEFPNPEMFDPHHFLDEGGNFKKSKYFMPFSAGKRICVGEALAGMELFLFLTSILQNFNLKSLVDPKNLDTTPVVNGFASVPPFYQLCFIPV

Row | SMILES | Potency | activity change, negative = inhibition
24 | COc1ccc2[nH]cc(CCNc3ncnc4ccc(-c5ccc(C(=O)N(C)C)cc5)cc34)c2c1 | 251 nM (active) | 
25 | COCC(=O)N1CCC2(CCN(Cc3ccncc3)CC2)CC1 | 398 nM (active) | 
26 | N#CCCn1c(=O)cnc2cnc(N3CCNCC3)nc21 |  | 31.7% (inactive)
27 | Cc1cccc(CNc2ccnc(-c3ccccc3CN(C)C)n2)c1 |  | 13.9% [at 2.29 µM] (inactive)

molecular target: Cytochrome P450 3A4 (Homo sapiens) (UniProt P08684); experiment: qHTS Assay for Inhibitors and Substrates of Cytochrome P450 3A4 (AID 884); settings: recombinant CYP3A4, Luciferin-PPXE luminescence; series mostly up to 57.1 µM; activity change, negative = inhibition: at the top concentration; further: nearly all actives have a fitted effect of over 50% in size; further: potency means the concentration at half of the fitted maximal effect; on activity change, negative = inhibition: on the % scale 0 is the no-effect control and ±100 the full control effect
In short: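 20 nM human CYP3A4 with 25 uM Luciferin-PPXE (at KM) in 200 mM KPO4, preincubated 10 min with compound; NADPH regeneration started a 60 min RT reaction. Luciferin detected by luminescence, normalized to 57 uM ketoconazole as full inhibition.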

Chain of Cytochrome P450 3A4 (Homo sapiens) (P08684 whole entry, looked up): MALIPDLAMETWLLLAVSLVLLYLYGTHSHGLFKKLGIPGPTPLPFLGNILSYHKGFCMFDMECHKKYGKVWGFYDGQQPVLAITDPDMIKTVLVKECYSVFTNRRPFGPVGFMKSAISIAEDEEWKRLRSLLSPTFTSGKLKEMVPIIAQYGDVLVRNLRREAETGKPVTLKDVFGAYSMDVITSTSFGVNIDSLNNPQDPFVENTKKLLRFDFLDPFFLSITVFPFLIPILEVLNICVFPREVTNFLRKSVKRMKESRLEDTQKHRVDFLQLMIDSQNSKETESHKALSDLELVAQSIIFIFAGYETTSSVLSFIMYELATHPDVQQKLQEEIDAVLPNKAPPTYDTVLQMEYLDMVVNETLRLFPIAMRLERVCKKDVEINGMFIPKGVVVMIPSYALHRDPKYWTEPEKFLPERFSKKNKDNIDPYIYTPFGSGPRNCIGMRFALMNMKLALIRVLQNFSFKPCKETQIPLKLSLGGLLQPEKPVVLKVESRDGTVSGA

Row | SMILES | Potency | activity change, negative = inhibition
28 | CN(Cc1ccco1)c1ccnc(-c2cccc(NS(C)(=O)=O)c2)n1 | 6310 nM (active) | 
29 | Cc1cccc(CNc2ncncc2-c2ccccc2C(F)(F)F)c1 | 79.4 nM (active) | 
30 | COc1ccccc1-c1ccc2ncnc(N(C)C)c2c1 | 5010 nM (active) | 
31 | COc1ccc2[nH]cc(CCNc3ncnc4ccc(-c5ccc(C(=O)N(C)C)cc5)cc34)c2c1 | 2510 nM (active) | 
32 | Cc1cccc(CNc2cc(-c3ccc(C(=O)N(C)C)cc3)ncn2)c1 | 3160 nM (active) | 
33 | Cc1cccc(CNc2ccnc(-c3ccc(C(=O)N(C)C)cc3)n2)c1 |  | -70.6% (inactive)
34 | Cc1cccc(CNc2nc(-c3ccoc3)nc3ccccc23)c1 | 6310 nM (active) | 
35 | Cc1occc(=O)c1O |  | -13.9% (inactive)
36 | CC1=CC(=O)CC(C)(C)C1(O)/C=C/C(C)=C\C(=O)O (centres undefined) |  | -22.6% (inactive)
37 | c1ccc2c(Nc3ccncc3)nc(-c3ccoc3)nc2c1 | 1260 nM (active) | 
38 | CS(=O)(=O)Nc1cccc(-c2nc(N3CCOCC3)c3ccccc3n2)c1 | 1580 nM (active) | 
39 | COS(C)(=O)=O |  | -12% (inactive)
40 | Cc1cccc(CNc2nc(-c3cccc(NS(C)(=O)=O)c3)nc3ccccc23)c1 | 5010 nM (active) | 
41 | COCCNc1nc(-c2cccc(OC)c2)nc2ccccc12 | 5010 nM (active) | 
42 | CN(C)c1ccc(-c2cc(NCc3cccnc3)ncn2)cc1 | 3160 nM (active) | 
43 | COc1ccc2[nH]cc(CCNc3ncncc3-c3ccccc3CN(C)C)c2c1 | 631 nM (active) | 
44 | Cc1ccccc1-c1nc(-n2ccnc2)c2ccccc2n1 | 398 nM (active) | 
